# Results filed as inconclusive are left out. Unmarked numbers belong to inactive results. Unless noted, calls come from the whole dose curve; as a rule, active = well fitted cell-killing curve with a large enough effect in the repeat runs; inconclusive = weak or mixed curves, or effect the other way; inactive = no such curve, though single readings can be large or run the other way.
# Assay: qHTS assay to identify small molecule agonists of the endoplasmic reticulum stress response signaling pathway - cell viability counter screen (AID 1159517; calls by dose curve;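 note: HeLa cells carrying an ER stress response element beta-lactamase reporter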)
# Settings: ESRE-bla HeLa viability, CellTiter-Glo luminescence, 5 h; series mostly up to 61 µM; activity change, negative = cytotoxicity: at the top concentration
# Procedure, shortened: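 Cpd-treated ESRE-bla HeLa (5 hr, 37 C) → LiveBLAzer 2 hr RT → CellTiter-Glo 30 min RT → luminescence.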
# % is set by controls: 0 for no effect and ±100 for the full control effect.
# Note: nearly all actives have a fitted effect of over 50% in size.
row,Compound,"activity change, negative = cytotoxicity"
1,Cc1ccc(NC=O)c(C)c1,-1.87%
2,CC(CN=Cc1ccccc1O)N=Cc1ccccc1O (stereo not drawn),-5.82%
3,CCC(C)CCCC(C)(C)O (stereo not drawn),-13%
4,CO[C@@H]1[C@@H](O[C@@H]2O[C@H](C)[C@@H](O[C@H]3C[C@@](C)(O)[C@@H](O)[C@H](C)O3)[C@H](N(C)C)[C@H]2O)[C@@H](CC=O)C[C@@H](C)[C@@H](O[C@@H]2CC[C@H](N(C)C)[C@@H](C)O2)/C=C/C=C/C[C@@H](C)OC(=O)C[C@H]1OC(C)=O,4.44%
5,CC(=O)Nc1ccccc1O,6.23%
6,CCCCOC(=O)C(C)Oc1ccc(Oc2ccc(C(F)(F)F)cn2)cc1 (stereo not drawn),18%
7,C=CC(O)CCCCC (stereo not drawn),4.82%
8,CC(=O)OCC(=O)[C@@]1(O)CC[C@H]2[C@@H]3CCC4=CC(=O)C=C[C@]4(C)[C@@]3(F)[C@@H](O)C[C@@]21C,4.33%
9,O=C(O)CNc1ccccc1,5.27%
10,O=C(Nc1ccccc1)c1cc([N+](=O)[O-])ccc1Cl,5.62%
11,C=CC(C)CCC=C(C)C (stereo not drawn),0.173%
12,CC1=C(C)C(=O)C(CCCCC#CCCCC#CCO)=C(C)C1=O,-5.08%
13,CCCCCCCCC(=O)OCC(C)OC(=O)CCCCCCCC (stereo not drawn),12.5% [at 78.8 µM]
14,Cc1cc(C)n(CO)n1,-3.71%
15,OCCCO,0.867% [at 78.8 µM]
16,CCCCOC(=O)CC#N,-8.78% [at 78.8 µM]
17,CCN(CCCCOC(=O)c1ccc(OC)c(OC)c1)C(C)Cc1ccc(OC)cc1 (stereo not drawn),-1.55%
18,C[C@H](CN1CCCC1)C(=O)c1ccc(C(F)(F)F)cc1,-3.4%
19,CC(C)Oc1ccccc1O,-11.1%
20,FC1(F)C(F)(F)C(F)(F)C2(F)C(F)(C1(F)F)C(F)(F)C(F)(F)C1(F)C(F)(F)C(F)(F)C(F)(F)C(F)(F)C12F (stereo not drawn),-13.4%

row,Compound,"activity change, negative = cytotoxicity"
1,CCCCCCCCCCCCSC#N,-12%
2,CNc1ccccc1,7.25%
3,CC(C)(C(=O)O)c1ccc(C(O)CCCN2CCC(C(O)(c3ccccc3)c3ccccc3)CC2)cc1 (stereo not drawn),15.7%
4,CCCCC(CC)COCCC#N (stereo not drawn),-9.62%
5,O=C1OC(=O)C2CC=CCC12 (stereo not drawn),0.375% [at 78.8 µM]
6,C=CCCC,-2.09% [at 78.8 µM]
7,C=C(C)C(=O)OCCCCCCCCCCOC(=O)C(=C)C,-1.98%
8,CC(O)CN (stereo not drawn),-20%
9,COC(=O)C(C)(C)C,-1.79% [at 78.8 µM]
10,Nc1cccc2c(=O)[nH][nH]c(=O)c12,-26.9% [at 78.8 µM]
11,Cc1cc(N)n(-c2ccccc2)n1,1.11%
12,CC[C@H](NC(C)C)[C@H](O)c1ccc(O)c2[nH]c(=O)ccc12,1.29%
13,CC(O)C(C)O (stereo not drawn),-18.8% [at 78.8 µM]
14,NC(=O)c1ccccc1C(N)=O,12.1% [at 78.8 µM]
15,O=Cc1ccc(Cl)c([N+](=O)[O-])c1,-3.34%
16,O=C(OCCOCCOCCOC(=O)c1ccccc1)c1ccccc1,-5.26%
17,CCCN(C1CCN(C(=O)C2CCNCC2)CC1)[C@@H]1CCc2ccc(OC)cc2C1,19.7%
18,CC1(C)CC(=O)CC(C)(C)N1,9%
19,CO[C@@H]1COCC[C@@H]1N[C@@H]1CC[C@@](C(=O)N2CCc3ncc(C(F)(F)F)cc3C2)(C(C)C)C1,2.81%

# Assay: qHTS assay to identify small molecule antagonists of the retinoid-related orphan receptor gamma (ROR-gamma) signaling pathway - cell viability counter screen (AID 1159520)
# Settings: Tet-on RORgamma CHO cells viability, ATP luminescence, 16 h; series mostly up to 92.4 µM; activity, negative = cytotoxicity: at the top concentration
# Procedure, shortened: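 Tet-on ROR gamma CHO cells (1,000/well) were plated 4 hr, given compounds in DMSO for 2 hr at 37 C, then induced with 1 uM final doxycycline for 16 hr. Viability was read as ATP by CellTiter-Glo luminescence after 30 min.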
row,Compound,"activity, negative = cytotoxicity"
1,Cc1ccc(NC=O)c(C)c1,-11%
2,CC(CN=Cc1ccccc1O)N=Cc1ccccc1O (stereo not drawn),-4.65%
3,CCC(C)CCCC(C)(C)O (stereo not drawn),-0.134%
4,CO[C@@H]1[C@@H](O[C@@H]2O[C@H](C)[C@@H](O[C@H]3C[C@@](C)(O)[C@@H](O)[C@H](C)O3)[C@H](N(C)C)[C@H]2O)[C@@H](CC=O)C[C@@H](C)[C@@H](O[C@@H]2CC[C@H](N(C)C)[C@@H](C)O2)/C=C/C=C/C[C@@H](C)OC(=O)C[C@H]1OC(C)=O,3.86% [at 42.5 µM]
5,CC(=O)Nc1ccccc1O,-7.79%
6,CCCCOC(=O)C(C)Oc1ccc(Oc2ccc(C(F)(F)F)cn2)cc1 (stereo not drawn),-0.645%
7,C=CC(O)CCCCC (stereo not drawn),6.12%
8,CC(=O)OCC(=O)[C@@]1(O)CC[C@H]2[C@@H]3CCC4=CC(=O)C=C[C@]4(C)[C@@]3(F)[C@@H](O)C[C@@]21C,6.28% [at 42.5 µM]
9,O=C(O)CNc1ccccc1,-13.1%
10,O=C(Nc1ccccc1)c1cc([N+](=O)[O-])ccc1Cl,-7.14%
11,C=CC(C)CCC=C(C)C (stereo not drawn),1.39%
12,CC1=C(C)C(=O)C(CCCCC#CCCCC#CCO)=C(C)C1=O,-9.23% [at 42.5 µM]
13,CCCCCCCCC(=O)OCC(C)OC(=O)CCCCCCCC (stereo not drawn),-9.49%
14,Cc1cc(C)n(CO)n1,-5.18%
15,OCCCO,4.11%
16,CCCCOC(=O)CC#N,-7.23%
17,CCN(CCCCOC(=O)c1ccc(OC)c(OC)c1)C(C)Cc1ccc(OC)cc1 (stereo not drawn),-0.034% [at 42.5 µM]
18,C[C@H](CN1CCCC1)C(=O)c1ccc(C(F)(F)F)cc1,1.12% [at 42.5 µM]
19,CC(C)Oc1ccccc1O,9.79%
20,FC1(F)C(F)(F)C(F)(F)C2(F)C(F)(C1(F)F)C(F)(F)C(F)(F)C1(F)C(F)(F)C(F)(F)C(F)(F)C(F)(F)C12F (stereo not drawn),1.8%

row,Compound,"activity, negative = cytotoxicity"
1,CCCCCCCCCCCCSC#N,1.21%
2,CNc1ccccc1,0.0116%
3,CC(C)(C(=O)O)c1ccc(C(O)CCCN2CCC(C(O)(c3ccccc3)c3ccccc3)CC2)cc1 (stereo not drawn),2.61% [at 42.5 µM]
4,CCCCC(CC)COCCC#N (stereo not drawn),-1.71%
5,O=C1OC(=O)C2CC=CCC12 (stereo not drawn),12.5%
6,C=CCCC,5.68%
7,C=C(C)C(=O)OCCCCCCCCCCOC(=O)C(=C)C,-12.2%
8,CC(O)CN (stereo not drawn),4.82%
9,COC(=O)C(C)(C)C,1.72%
10,Nc1cccc2c(=O)[nH][nH]c(=O)c12,-14.4%
11,Cc1cc(N)n(-c2ccccc2)n1,4.21%
12,CC[C@H](NC(C)C)[C@H](O)c1ccc(O)c2[nH]c(=O)ccc12,3.18% [at 42.5 µM]
13,CC(O)C(C)O (stereo not drawn),1.58%
14,NC(=O)c1ccccc1C(N)=O,4.6%
15,O=Cc1ccc(Cl)c([N+](=O)[O-])c1,-3.74%
16,O=C(OCCOCCOCCOC(=O)c1ccccc1)c1ccccc1,-8.42%
17,CCCN(C1CCN(C(=O)C2CCNCC2)CC1)[C@@H]1CCc2ccc(OC)cc2C1,0.344%
18,CC1(C)CC(=O)CC(C)(C)N1,11.4%
19,CO[C@@H]1COCC[C@@H]1N[C@@H]1CC[C@@](C(=O)N2CCc3ncc(C(F)(F)F)cc3C2)(C(C)C)C1,2.7%

# From PubChem BioAssay (Tox21)
